# The list is not random: actives were taken first. Their share in the collection is about 3.8%.
# PAFAH1B3 inh – PAFAH1B3 enzyme inhibitors, primary screen, biochemical, fluorescence polarization, human | recombinant PAFAH1B3, FP-rhodamine probe | inhibition, % at 3.39 µM | AID 492972, 2010 | Platelet-activating factor acetylhydrolase IB subunit alpha1 (Homo sapiens), Q15102 | 0.28% of 340,000 active;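 active = inhibition above the screen-wide average of all tested compounds plus 3 SD, cut at about 25% in these data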
# PAFAH1B2 inh – PAFAH1B2 enzyme inhibitors, primary screen, biochemical, fluorescence polarization, human. inhibition, % at 3.39 µM. 1.2% of 340,000 active. AID 492953, 2010. Platelet-activating factor acetylhydrolase IB subunit alpha2 (Homo sapiens), P68402. recombinant PAFAH1B2, FP-rhodamine activity probe;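 active = inhibition above the mean of all tested compounds plus 3 SD, cut at about 24% in these data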
# PAFAH2 FP inh – PAFAH2 enzyme inhibitors, primary screen, biochemical, fluorescence polarization, human; Platelet-activating factor acetylhydrolase 2, cytoplasmic (Homo sapiens), Q99487; recombinant PAFAH2, FP-rhodamine activity probe; inhibition, % at 3.39 µM; 0.99% of 340,000 active;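 active = inhibition above the mean over all tested compounds plus 3 SD, cut at about 30% in these data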;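 note: inhibitors block probe labeling of enzyme so polarization drops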
# pPAFAH inh – pPAFAH enzyme inhibitors, primary screen, biochemical, fluorescence polarization, human | Platelet-activating factor acetylhydrolase (Homo sapiens), Q13093 | recombinant pPAFAH, FP-rhodamine probe fluorescence polarization | inhibition, % at 3.39 µM | 1.5% of 330,000 active | AID 463082, 2010;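 active = inhibition above the mean inhibition across the screen plus 3 SD, cut at about 25% in these data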;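 note: inhibitors block binding of the rhodamine activity-based probe so polarization drops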
# DSG3 Ab inh – inhibitors of pemphigus antibody binding to DSG3, primary screen, biochemical, bead-based, flow cytometry, scFv-GFP. 0.48% of 310,000 active. Desmoglein-3 (Homo sapiens), P32926. AID 588358, 2011. binding (percent of control), % at 10 µM. DSG3-coupled beads, scFv-anti-DSG3-GFP binding; hits give low values;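 active = binding more than 3 SD below its plate's average and above zero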;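 note: hits lower antibody fragment binding to DSG3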
# Target sequence (P32926 whole entry, looked up, the tested form may be a part): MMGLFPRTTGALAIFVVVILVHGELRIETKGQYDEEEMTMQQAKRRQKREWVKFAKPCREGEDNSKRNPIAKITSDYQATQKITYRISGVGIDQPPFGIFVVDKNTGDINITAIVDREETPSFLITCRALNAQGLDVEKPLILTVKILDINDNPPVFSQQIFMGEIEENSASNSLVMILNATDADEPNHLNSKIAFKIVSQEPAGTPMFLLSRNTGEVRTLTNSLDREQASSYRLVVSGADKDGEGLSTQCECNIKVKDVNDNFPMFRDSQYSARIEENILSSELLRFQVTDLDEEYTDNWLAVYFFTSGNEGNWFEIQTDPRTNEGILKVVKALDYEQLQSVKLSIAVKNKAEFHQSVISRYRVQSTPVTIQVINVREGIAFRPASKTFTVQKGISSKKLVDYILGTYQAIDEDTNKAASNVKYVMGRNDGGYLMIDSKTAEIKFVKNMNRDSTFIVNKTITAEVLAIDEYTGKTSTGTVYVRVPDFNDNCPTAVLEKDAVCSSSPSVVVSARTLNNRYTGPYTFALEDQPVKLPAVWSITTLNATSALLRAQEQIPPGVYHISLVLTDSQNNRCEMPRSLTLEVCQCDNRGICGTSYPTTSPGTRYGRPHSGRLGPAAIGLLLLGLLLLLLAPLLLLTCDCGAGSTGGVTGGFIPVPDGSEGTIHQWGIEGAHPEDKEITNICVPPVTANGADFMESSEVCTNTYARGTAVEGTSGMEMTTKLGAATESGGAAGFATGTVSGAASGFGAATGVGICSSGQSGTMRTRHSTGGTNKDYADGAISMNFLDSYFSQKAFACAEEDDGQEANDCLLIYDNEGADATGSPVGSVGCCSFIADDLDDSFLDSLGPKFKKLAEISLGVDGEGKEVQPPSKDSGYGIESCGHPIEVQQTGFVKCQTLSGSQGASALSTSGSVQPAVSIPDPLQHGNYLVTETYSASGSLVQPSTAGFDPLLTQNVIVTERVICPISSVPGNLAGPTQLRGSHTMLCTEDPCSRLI
# PfM18AAP inh – PfM18AAP inhibitors, malaria aminopeptidase, primary screen, biochemical, QFRET, recombinant enzyme | M18 aspartyl aminopeptidase (Plasmodium falciparum 3D7) | 1.2% of 290,000 active | H-Glu-NHMec fluorogenic cleavage | inhibition, % at 7.35 µM;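 active = inhibition above the campaign mean inhibition over all tested compounds plus 3 SD, cut at about 28% in these data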
# PAFAH2 confirm – PAFAH2 enzyme inhibitors, confirmation, biochemical, fluorescence polarization, human; shares compounds with PAFAH2 FP inh; inhibition, % at 3.39 µM; 65% of 2,300 active; recombinant PAFAH2, FP-rhodamine activity probe;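 active = mean inhibition over three repeats above a set limit taken from the earlier primary screen, cut at about 30% in these data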;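 note: inhibitor blocks binding of rhodamine activity probe so polarization falls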
# A number is an active result; . = inactive; / = not tested or not shown.
SMILES,PAFAH1B3 inh,PAFAH1B2 inh,PAFAH2 FP inh,pPAFAH inh,DSG3 Ab inh,PfM18AAP inh,PAFAH2 confirm
Cn1ncc2c(=O)[nH]c(N)nc21,.,.,.,/,.,/,/
CCCc1cc(C(=O)N(C)CC(=O)Nc2ccc(OCC)c(OCC)c2)sc1C,.,.,.,.,.,/,/
CCOc1ccc([C@@H]2CC=C(C(=O)O)[C@H](c3cccc(Cl)c3)N2S(=O)(=O)c2ccc(C)cc2)cc1,.,.,.,.,.,/,/
CSc1nc(C)cc(OCNC(=O)c2cccs2)n1,.,.,54,.,.,.,51
O=C(COC(=O)c1ccc(F)c(S(=O)(=O)N2CCOCC2)c1)Nc1ccc2c(c1)OCO2,.,.,78.1,/,.,/,65.3
CC(=O)OCC1=C(C(=O)O)N2C(=O)C(NC(=O)c3ccc(COc4c(C)cccc4Cl)o3)C2SC1 (configuration not stated),.,.,43,.,.,.,41
COc1ccc(C(=O)OCC(=O)NC2CC2)cc1[N+](=O)[O-],.,.,31.2,.,.,.,.
COCCOC(=O)c1c(C)n(C)c2ccc(OC(=O)C3CC3)cc12,.,.,39,.,.,.,.
Cc1cc(C)cc(C(=O)NCCC(=O)N2CCC3(CC2)NCCc2[nH]cnc23)c1,.,.,.,.,.,.,/
COc1ccc(C(=O)OCC(=O)Nc2ccc3c(c2)OCO3)cc1S(=O)(=O)N1CCOCC1,.,.,81.6,/,.,/,82.2
CCCCNC(=O)Nc1nc2ccccc2s1,.,.,.,.,.,.,/
Cc1c(N=Nc2c(-c3ccc([N+](=O)[O-])cc3)[nH]n(C(N)=S)c2=O)cccc1[N+](=O)[O-],.,.,55,/,.,.,36
O=C1OC(/C(=C\Nc2cc(Cl)ccc2O)[N+](=O)[O-])c2ccccc21 (configuration not stated),.,.,49,.,.,41,46
CC(=O)c1cccc(CN2CCN(CC(C)C)C(CCO)C2)c1 (configuration not stated),.,.,.,.,.,.,/
CN1CCN(C(=O)c2ccc(-n3cccn3)nc2)CC1,.,.,.,.,.,.,/
O=C(NCC(c1cccs1)N1CCOCC1)c1ccccc1NS(=O)(=O)c1ccc(Cl)c([N+](=O)[O-])c1 (configuration not stated),.,.,43,.,.,.,81
COc1ccc(NC(=O)CC(CC(=O)O)c2cc(OC)c(OC)c(OC)c2)cc1 (configuration not stated),.,.,.,.,.,.,/
NC(=O)c1csc(CCNC(=O)c2ccccc2)n1,/,/,/,/,.,/,/
O=C(COC(=O)c1ccc(NS(=O)(=O)c2ccc3c(c2)OCCO3)cc1)NC1CC1,.,.,64,.,.,.,51
O=C(Nc1ccccc1Cl)c1ccc2nc(N3CCOCC3)sc2c1,.,.,.,.,.,.,/
O=C(CN1C(=O)NC2(CCOc3ccccc32)C1=O)c1ccc[nH]1 (configuration not stated),.,.,.,.,.,/,/
COc1cc(OC)cc(C(=O)OCC(=O)NC2CCCCCC2)c1,.,.,61.0,.,.,/,59.4
CCc1ccc(NC(=O)COC(=O)/C=C/c2ccco2)cc1,.,.,73,.,.,/,73
Cc1cc(C)cc(NC(=O)COC(=O)c2ccc3c(c2)OCCO3)c1,.,.,71.9,.,.,/,76.8
Cc1cccc(NC(=O)CNC(=O)C23CC4CC(CC(Cl)(C4)C2)C3)n1,.,.,.,.,.,/,/
CC1(C)N=C(N)N=C(N)N1c1ccc(OCC(=O)N2CCOCC2)c(Cl)c1,/,/,/,/,.,/,/
CCOc1ccc(NC(=O)c2ccncc2)cc1,.,.,.,.,.,.,/
CC(C)(C)c1ccc(/C=C2\Oc3cc(O)ccc3C2=O)cc1,.,.,47,.,.,.,36
